Source: PubChem BioAssay AID504616 (Sanford-Burnham Center for Chemical Genomics, 2011)
The list shows a part of the results. Calls of active or inactive are those of the source.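 How the source made its calls: active means mean activity change at or below -40% when tested at 20 µM; inactive means the rest.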

test: Rh110 fluorescence interference by putative Apaf-1 activators, confirmation, artefact control for Apaf-1 activator project, biochemical, 20 µM (AID 504616); conditions: quenched caspase reaction, Ex480/Em540, at 20 µM

Fluorescence interference (activity change), inactive:
CCCC(=O)Nc1nc2ccc(NC(=O)c3c(F)c(F)c(OC)c(F)c3F)cc2s1 7.74%
O=C(Nc1cccc(C(F)(F)F)c1)c1cnccn1 0.73%
COc1ccc(OCCCC(=O)NCCc2ccccc2)cc1 3.73%
Cc1cc(NC(=O)c2cccc(N3C(=O)CCC3=O)c2)no1 0.61%
COc1ccc(C2c3ccc(O)cc3Oc3ncn(CCCO)c(=N)c32)cc1OC (configuration not stated) -0.45%
C=CCNC(=O)c1ccc(C)c(Br)c1 10.4%
Clc1cccc(-c2nc3nc4ccccc4nc3n2Cc2ccco2)c1 6.33%
CC(=O)NC(=S)NNC(=O)c1ccc(Br)cc1 -5.11%
COc1cc(C2C(C#N)=C(N)Oc3n[nH]c(-c4ccccn4)c32)cc(OC)c1OC (configuration not stated) 14.4%
Cc1nn(CC(=O)Nc2ccc(C#N)cc2)c(C)c1[N+](=O)[O-] -2.47%
CCOc1ccc(N=C2NC(=O)S/C2=C\c2ccc(O)cc2)cc1 -1.26%
O=c1[nH]cnc2c1c(-c1ccccc1)cn2-c1ccc(F)cc1 13.3%
Cc1ccc(S(=O)(=O)c2c(N)n(C)c3nc4ccccc4nc23)cc1 -4.76%
COc1cccc(C(=O)Nc2ccc(N3CCCC3)cc2)c1 2.88%
O=c1[nH]c2c(c(=O)n1Cc1ccccc1)CCC2 13.7%
C=CC1=C(C(=O)O)N2C(=O)[C@@H](NC(=O)/C(=N\OCC(=O)O)c3csc(N)n3)[C@H]2SC1 11.7%
Nc1cc(C(F)(F)F)ccc1N1CCOCC1 -1.22%
COC(CNC(=O)Cn1ncc2ccsc2c1=O)OC -3.81%
COc1cc(C(=O)NCc2nnc(SCC(=O)Nc3nc4ccc(C)cc4s3)o2)cc(OC)c1OC -5.21%
C=CC1=C(C(=O)O)N2C(=O)[C@@H](NC(=O)/C(=N/OCC(=O)O)c3csc(N)n3)[C@H]2SC1 3.12%
COC(=O)C(C)N(C#N)c1nc(C)nc(C)n1 (configuration not stated) 3.06%
O=C(Nc1ccccc1F)c1ccccc1-c1ccccc1 6.9%
